The whole screen tested about 2,300 compounds, of which about 1,200 (52%) were called active. About 34% were inconclusive and are not listed. The call rests on the fitted dose curve; in most records, active means well fitted inhibition curve with a large enough effect; inconclusive means small, poorly fitted or top-dose-only effect, or effect the other way; inactive means no such curve, though single readings can be large or run the other way. The set was probably picked from earlier hits. Some of the results follow.
Potency means the concentration at half of the fitted maximal effect.

The assay is described as follows: Confirmation screen for delayed death inhibitors of the malarial parasite plastid, 48 hour incubation. Further: nearly all actives have a fitted effect of over 65% in size. Conditions: P. falciparum-infected erythrocytes, luciferase growth; series mostly up to 28.7 µM. The text has this: The goal of this screen is to discover new antimalarial compounds that act by inhibiting the development of the apicoplast in the malarial parasite Plasmodium falciparum. The biochemical processes that make this organelle essential for erythrocytic stage parasites are not well understood. However, antibiotics, such as azithromycin and tetracycline, which target the apicoplast translational machinery, have a potent antimalarial effect. […] We have developed a cell-based assay that measures parasite growth based on the expression of an integrated copy of a firefly luciferase reporter. To detect small molecules that cause this "delayed death phenotype, erythrocytes infected with the luciferase-expressing parasites were incubated with compounds for either one or two generations, corresponding to 48 and 96 hours, respectively. Compounds that inhibit parasite growth in the second generation, but not the first, should be enriched in antimalarials that target the apicoplast. Growth inhibition is detected by a decrease in luciferase activity. MLPCN Grant: R21 NS059500 Assay Provider: David Fidock and Eric Ekland, Columbia University Keywords: NIH Roadmap, MLPCN, MLI, MLSMR, qHTS, NCGC, qHTS, malaria, luciferase, viability
Four microliters of culture medium (RPMI 1640 with 0.5% w/v Albumax (GIBCO), 24 mM sodium bicarbonate and 10 ug/mL gentamycin) were dispensed by a Multi-drop Combi into white solid 1536-well plates (Grenier) and 23 nL compound was added by a pin tool. Four microliters of infected erythrocytes (2% hematocrit, 0.1% parasitemia final concentration) in culture medium were dispensed and the plates incubated for 48 hours at 37 C in 5% CO2. Two microliters of luciferase detection reagent was added and luminescence was detected by a ViewLux (PerkinElmer) reader.
With `COc1cccc(-c2sc3ccc(OC)cc3c2-c2cc(F)cc(OC)c2)c1`, the Potency is 11.2 µM (active). Under `N#CCc1ccc(C(=O)c2ccccc2F)s1` stands “inactive”; under `CCCN1C2=C(C(=O)CCC2)C(c2ccc(O)c(Br)c2)C2=C1CCCC2=O`, 12.6 µM (active); under `CC(=O)/C(C#N)=C1\NC(=O)C(Cc2cc(Cl)ccc2Cl)S1` (stereo not drawn), 14.1 µM (active). Under `COC(=O)c1ccc(NC(=O)c2cccc(NC(=O)c3ccccc3)c2)cc1` stands 8.91 µM (active); under `CC(C)(C)Nc1nc(Cl)nc(NC2CCCCC2)n1`, 14.1 µM (active). For `CC(=O)Nc1nc2ccccc2n1Cc1ccc(C)cc1`, the Potency is 6.31 µM (active).

For the compound `Cc1ccc(NC(=O)c2cc(C(C)(C)C)nn2Cc2ccccc2)cc1`, the Potency is 11.2 µM (active). Under `O=C1C(=O)c2ccccc2C(O)=C1c1cccc([N+](=O)[O-])c1` stands 12.6 µM (active); under `CCC(=O)NC(=S)Nc1ccc(NC(=O)c2ccc(C)c([N+](=O)[O-])c2)cc1`, 14.1 µM (active); under `COc1cc(OC)cc(C(=O)Nc2ccc3c(c2)CCCN3C(=O)c2cccs2)c1`, 12.6 µM (active). Under `CCn1c(Cc2ccccc2)nnc1SCC(=O)Nc1nc(C)cs1` stands 12.6 µM (active); under `COc1ccc2[nH]cc(CCCN3C(=O)c4ccccc4C3=O)c2c1`, “inactive”; under `COCCn1c(=O)[nH]c2cc(C(=O)NCc3ccccc3)ccc2c1=O`, “inactive”. For `Cc1cccc(NC(=O)[C@H](Cc2c[nH]c3ccccc23)NC(=O)[C@@H]2Cc3ccccc3CN2)c1`, the Potency is 10 µM (active). Under `Cc1cc(Cl)cc(C)c1OCCn1ccnc1` stands 12.6 µM (active). Under `CCN(CCN1CCCC1)C(=O)c1cc(COc2ccccc2SC)on1` stands 15.8 µM (active); under `CCCCN(CCCC)CCC(O)c1cc2c(Cl)cc(Cl)cc2c2cc(C(F)(F)F)ccc12` (stereo not drawn), 0.0316 µM (active). Consider `CC[C@@H](C)C(NC(=O)OC(C)(C)C)c1cn([C@@H](CCCCNC(=O)OC(C)(C)C)C(=O)N2CCN(C(=O)OC(C)(C)C)CC2)nn1` (stereo partly drawn), for which the Potency is 2 µM (active). On to `Cc1cc(NC(=O)COC(=O)c2ccccc2S(=O)(=O)N(C)c2ccccc2)no1`, for which the Potency was 8.91 µM (active). Under `CCSc1nnc(N2C(=O)c3ccc(C(=O)c4ccc(C(=O)O)cc4)cc3C2=O)s1` stands “inactive”; under `Cc1ccc(C(=O)NNc2c3ccccc3nc3ccccc23)cc1`, 15.8 µM (active); under `Cc1ccc(OCC(=O)NNc2c3ccccc3nc3ccccc23)cc1`, 10 µM (active). In the case of `Cc1oc(/C=N/NS(=O)(=O)c2ccccc2)cc1Br`, the Potency result is “inactive”.

Take `Cc1cccc(Nc2nc3c(S(=O)(=O)c4ccccc4)nnn3c3ccccc23)c1C`: the Potency is 4.47 µM (active). Consider `CCOc1ccc(-n2c(N)c(-c3nc4ccccc4n3C)c3nc4ccccc4nc32)cc1`, for which the Potency was 3.98 µM (active). On to `O=C(C=C=Nc1ccccc1)C(=O)N=C=Cc1ccccc1`, for which the Potency is 14.1 µM (active).

In the case of `CN(C)c1cc[n+](CC(=O)Nc2ccc(OC(F)F)cc2)cc1`, the Potency was 2.82 µM (active). For the compound `COc1ccc(CN2CCN(C(=O)c3ccc(CNS(=O)(=O)c4ccc(C)cc4)cc3)CC2)c(OC)c1OC`, the Potency is 12.6 µM (active). Under `COc1cccc(/C=C2\SC(=S)N(CCC(=O)N3CCCCC3CCO)C2=O)c1` (stereo not drawn) stands 10 µM (active).

On to `Cc1cc(C)nc(SCc2nnc(SCC(=O)Nc3nc(-c4ccccc4)cs3)n2C)n1`, for which the Potency is 14.1 µM (active). Consider `Cc1ccnc(NCc2ccc(Cl)cc2)c1`, for which the Potency result was “inactive”.

As to `O=C(CCl)c1ccc2c(c1)CCN2C(=O)C1CCCCC1`, the Potency is 11.2 µM (active). Under `O=C(CSc1c2c(nc3ccc(Cl)cc13)CCCC2)NCCCN1CCOCC1` stands 12.6 µM (active). Under `CCC(C)NC(=O)c1cc(Cl)c(NC(=O)C2=C(C)OCCS2)cc1OC` (stereo not drawn) stands 11.2 µM (active); under `Cc1nn(-c2ccccc2)c(C)c1/C=N/n1c(-c2ccccc2Br)n[nH]c1=S`, 14.1 µM (active). As to `COc1cc2c(cc1OC)CN(CC(=O)Nc1ccc(S(=O)(=O)N3CCCC3)cc1)CC2`, the Potency is 15.8 µM (active).

For the compound `O=C(Nc1ccccc1)N1CCC(O)(c2cccc(C(F)(F)F)c2)CC1`, the Potency is 11.2 µM (active). Consider `Cc1cccc(Cn2nc(C(C)(C)C)cc2C(=O)Nc2ccc(F)cc2)c1`, for which the Potency is 4.47 µM (active).

Regarding `COc1cccc(F)c1C(C[N+](=O)[O-])c1c(N)n(C)c(=O)n(C)c1=O` (stereo not drawn), the Potency is 5.01 µM (active). For `O=C(Cc1n[nH]c(=O)c2ccccc12)OCc1c(Cl)cccc1Cl`, the Potency result was “inactive”. Take `COc1ccc(CCN2CCCn3c2nc2c3c(=O)n(Cc3ccccc3F)c(=O)n2C)cc1OC`: the Potency is 5.01 µM (active). Regarding `CCCCNc1nc2sc3c(c2c(=O)n1-c1cccc(Cl)c1)CCN(C)C3`, the Potency is 3.55 µM (active). Under `CCN1CCN(Cc2c(O)ccc3c2O/C(=C\C=C\c2ccccc2)C3=O)CC1` stands 3.98 µM (active). Under `C/C1=C\CCC2C(/C=C(\C)CC1)OC(=O)C2CN1CCCCC1` (stereo not drawn) stands 12.6 µM (active); under `Cc1cccc(NC(=O)COC(=O)c2cccc3c2C(=O)c2ccccc2C3=O)c1C`, 15.8 µM (active); under `Cn1nnnc1Sc1ncnc2scc(-c3cccs3)c12`, 12.6 µM (active). As for `CC(=O)Nc1cccc(Oc2ncnc3scc(-c4ccc(C(C)C)cc4)c23)c1`, the Potency was 11.2 µM (active). Turning to `CCCCCCCn1c(=O)c(C(=O)OC)c(N)c2ccccc21`, the Potency is 12.6 µM (active). Regarding `O=C(CSc1nc2ccccc2n1-c1ccccc1)Nc1ncc(Cl)cc1Cl`, the Potency was 11.2 µM (active). Under `O=C(CSc1nc2cc([N+](=O)[O-])ccc2n1-c1ccccc1)NCc1ccc2c(c1)OCO2` stands 11.2 µM (active); under `Cc1ccc(S(=O)(=O)Nc2cccc3cccnc23)c([N+](=O)[O-])c1`, 5.01 µM (active). Under `Nc1nc(SCC(=O)NCC2CCCO2)[nH]c(=O)c1NC(=O)c1ccc(F)c(F)c1` (stereo not drawn) stands 12.6 µM (active). Under `CCN1CCN(c2ncnc3c2c(-c2ccccc2)cn3-c2ccc(F)cc2)CC1` stands 12.6 µM (active); under `O=C(CCC1CCCCC1)NCCN1C2=NC[C@H](Cc3ccccc3)N2C[C@H]1Cc1ccc(O)cc1`, 11.2 µM (active); under `CN1C(=O)Cc2cc(S(=O)(=O)N3CCN(c4cccc(C(F)(F)F)c4)CC3)ccc21`, 11.2 µM (active).

As for `Cn1c(=O)c2c([nH]c(=O)n2C)n(C)c1=O`, the Potency entry is “inactive”. As for `Cc1ccc(Cl)cc1Nc1nc(-c2sc(NC(=O)C(C)(C)C)nc2C)cs1`, the Potency is 5.01 µM (active).

As for `O=C(CCl)NCCN1C(=O)S/C(=C\c2cccnc2)C1=O`, the Potency was 7.94 µM (active).

Turning to `O=C(NC(=C(Cl)Cl)S(=O)(=O)c1ccc(Cl)cc1)c1ccccc1`, the Potency entry is “inactive”. For the compound `CC(SC#N)C(=O)C12CC3CC(CC(C3)C1)C2` (stereo not drawn), the Potency was 8.91 µM (active). As to `Cc1ccc(CS(=O)(=O)Cc2ccc(C(=O)NC3CCCC3)o2)cc1`, the Potency was 11.2 µM (active).

Take `COc1ccccc1NC(=O)c1oc2ccccc2c1NC(=O)C1CC1`: the Potency is 8.91 µM (active). Take `COc1ccccc1N1CCN(C(=O)c2ccc3[nH]c4c(c3c2)CCCC4)CC1`: the Potency is 12.6 µM (active). Under `Cc1ccc(-c2csc3nc[nH]c(=O)c23)cc1` stands “inactive”; under `CC(C)Cc1csc(NC(=O)C(C)C)c1C(=O)O`, “inactive”. Under `Cc1cc(NC(=O)CSCC(=O)Nc2ccccc2Oc2ccccc2)no1` stands 14.1 µM (active).

Take `CCCc1c(NC(=O)Nc2ccc(F)cc2)cnn1-c1ccc(Cl)cc1`: the Potency is 12.6 µM (active).

Regarding `C[C@@H]1CCC2[C@@H](C)[C@@H](O)O[C@@H]3O[C@@]4(C)CC[C@@H]1[C@@]23OO4` (stereo partly drawn), the Potency is 0.0251 µM (active). Turning to `CCOC(=O)CSc1nnc(NC(=O)c2cccc([N+](=O)[O-])c2)s1`, the Potency is 12.6 µM (active). Under `CCCc1c(C)c2cccc(C)c2[nH]c1=O` stands “inactive”; under `Cc1ccc(OCCSCc2nnc(NC(=O)Nc3cccc(Cl)c3)s2)cc1`, 2.82 µM (active); under `CC(C)NS(=O)(=O)c1ccc(NC(=S)NC(=O)c2ccc(-c3ccccc3)cc2)cc1`, 5.01 µM (active). As to `O=C(Nn1c(-c2ccccc2)nc2ccccc2c1=O)c1ccco1`, the Potency result was “inactive”. Consider `CCOC(=O)C1CCCN(Cc2ccc(OCc3ccccc3)c(OC)c2)C1` (stereo not drawn), for which the Potency was 14.1 µM (active).

Turning to `Cc1nn(-c2ccccc2)c(N2CCCC2)c1/C=N/NC(=O)c1ccccc1O`, the Potency was 5.01 µM (active). Under `Cc1ccc(-c2nnn(CC(=O)Nc3ccc4nn(-c5ccccc5)nc4c3)n2)o1` stands “inactive”. Under `O=C(c1ccco1)N1CCN(C(=O)C2CCCc3c2[nH]c2ccc(Cl)cc32)CC1` (stereo not drawn) stands 14.1 µM (active); under `COc1ccc(C(=O)NC(=S)N(C)C2CCCCC2)cc1`, “inactive”. On to `CCc1nc(SCC(=O)Nc2ccc(N(C)C)cc2)n[nH]1`, for which the Potency result is “inactive”. As to `O[C@@H]1[C@@H](O)C=C2CCN3Cc4cc5c(cc4[C@H]1C23)OCO5` (stereo partly drawn), the Potency is 1.58 µM (active). Consider `COc1cc(-c2ccc(NC(=O)NC3CC3)c(OC)c2)ccc1NC(=O)NC1CC1`, for which the Potency was 12.6 µM (active). Under `OC1CCN(c2c3c(nc4cc(-c5ccc(Cl)cc5)nn24)CCC3)CC1` stands 7.08 µM (active); under `COc1cccc(NC(=O)c2ccc3c(c2)C(=O)N(CC2CCCO2)C3=O)c1` (stereo not drawn), “inactive”. Under `CCOc1ccccc1NC(=O)C(CC)Sc1nc2ccsc2c(=O)n1CCC(=O)O` (stereo not drawn) stands 12.6 µM (active); under `CCCN1C(=O)c2ccccc2NC1c1ccc(OC)cc1O` (stereo not drawn), 12.6 µM (active); under `C#CCn1c(S(=O)(=O)Cc2ccc(C)cc2)nc(-c2ccccc2)c1-c1ccccc1`, 12.6 µM (active). Take `CCOc1ccccc1CN1CCN(Cc2ccc3cccc(OC)c3n2)CC1CCO` (stereo not drawn): the Potency is 14.1 µM (active). As to `COc1ccc(/C=C2\N=C(SC)N(c3ccccc3OC)C2=O)cc1`, the Potency is 14.1 µM (active). Under `CCN(CC)S(=O)(=O)c1cccc(NC(=O)c2cc(-c3cccs3)nn2-c2ccccc2)c1` stands 11.2 µM (active); under `CNC(=S)N(CCc1c(C)[nH]c2ccc(C)cc12)Cc1cc(OC)c(OC)c(OC)c1`, 12.6 µM (active); under `COc1ccc(C)c2sc(NC(=O)CCS(=O)(=O)c3ccccc3)nc12`, “inactive”. Under `COc1ccccc1N1CCN(C(=O)c2noc(C(C)C)c2[N+](=O)[O-])CC1` stands 10 µM (active).

Values taken from PubChem BioAssay AID504850 (National Center for Advancing Translational Sciences (NCATS), 2011).
